# D1 potentiator – human D1 dopamine receptor positive modulation. P21728. HEK293 TREx D1 cells, calcium flux, dopamine EC20 potentiation. potentiation, % at 10 µM. hit rate 0.036% among 360,000. AID 504651; in the data active means potentiation above about 30%; further: 0% is about no effect
# Target sequence (P21728 whole entry, looked up): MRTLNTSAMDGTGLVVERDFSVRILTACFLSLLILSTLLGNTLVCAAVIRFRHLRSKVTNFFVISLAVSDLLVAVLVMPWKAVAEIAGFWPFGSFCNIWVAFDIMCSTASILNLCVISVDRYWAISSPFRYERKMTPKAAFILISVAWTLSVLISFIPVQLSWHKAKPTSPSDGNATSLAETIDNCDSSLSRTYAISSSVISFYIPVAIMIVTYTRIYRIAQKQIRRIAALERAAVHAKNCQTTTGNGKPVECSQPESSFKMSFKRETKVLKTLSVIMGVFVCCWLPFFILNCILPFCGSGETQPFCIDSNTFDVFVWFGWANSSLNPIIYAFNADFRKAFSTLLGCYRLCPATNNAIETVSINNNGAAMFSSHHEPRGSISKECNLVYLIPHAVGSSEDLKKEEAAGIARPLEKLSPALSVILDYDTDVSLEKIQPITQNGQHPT
# D1 antagonist – blocks dopamine activation of the human D1 receptor; HEK293 TREx D1 cells, calcium flux, dopamine EC80; hits give low values; hit rate 3.2% among 360,000; P21728; activity change, negative = inhibition, % at 10 µM; AID 504652; in the data active means activity change below about -30%; further: on the % scale 0 is the no-effect control and ±100 the full control effect
#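 Allosteric or orthosteric antagonism assessed as attenuation of the calcium response to EC80 dopamine, added 180 s after compound, in induced HEK293 Trex D1 cells loaded with no-wash calcium dye.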
# TRHR agonist – TRH receptor (human) agonism; activation, % at 2 µM; hit rate 0.18% among 360,000; TRHR cells, calcium flux fluo-8, FDSS agonist mode; AID 493084; further: 0% is about no effect
#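 Fluo-8-loaded TRHR cells; 10 s baseline, compound added, kinetic Ca2+ fluorescence read 1/s, agonist mode.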
# D1 agonist – agonists of human D1 dopamine receptor | AID 504660 | HEK293 T-REx D1 cells, calcium flux, agonist mode | activation, % at 2 µM | hit rate 1% among 360,000 | P21728; further: 0% is about no effect
#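 Agonism was scored from calcium flux recorded over 180 s (1 read/s) after pintool compound addition, following a 10-cycle baseline. Cells were inducible force-coupled HEK293 TREx D1, plated overnight at 30 C and loaded with no-wash calcium dye.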
# TRHR PAM – TRH receptor (human) allosteric enhancement; P34981; enhancement, % at 2 µM; TRHR cells, fluo-8 calcium fluorescence, EC20 TRH enhancement; hit rate 0.66% among 360,000; in the data active means enhancement above about 30%; further: 0% is about no effect
#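 TRHR-expressing cells loaded with fluo-8 calcium dye were read kinetically (ex 480/em 530) during compound addition, then stimulated with an EC20 of TRH (10 nM final). Enhancement of the Gq-mediated intracellular calcium response was scored.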
# Numbers without * were called inactive. A selection: hits, their analogues and other compounds. The true share with any hit is near 4.6%. Unless noted, no stated cut-off is given here; in the data, active means activation above about 30%; inactive means the rest.
SMILES,D1 potentiator,D1 antagonist,TRHR agonist,D1 agonist,TRHR PAM
CN(CC1CCN(CCc2cccc(C(F)(F)F)c2)CC1)C(=O)c1ccc(F)cc1F,-0.1,6.3,-0.4,-1.0,-0.6
CCOC(=O)C1CCN(CC(C)(C)NS(=O)(=O)c2ccc(C)cc2)CC1,-7.7,-0.3,-0.6,5.8,26.7
Cc1ccc(CCNC(=O)c2ccc3c(c2)c(C)c(C)n3Cc2ccccc2)cc1,-5.0,-4.7,0.8,1.9,-5.9
COc1cc(NC(=O)CCN2CCN(Cc3ccccc3)CC2)cc(OC)c1,0.8,10.2,0.2,5.7,-0.3
NC(=Nc1ccc(Br)cc1)c1ccccc1,-0.3,-38.7*,19.2,44.7*,-14.8
N#Cc1c(N)n(CCNC(=O)c2cccs2)c2nc3ccccc3nc12,-6.2,-0.7,0.4,4.2,1.5
CN(C)CCN(C(=O)c1ccc2c(c1)OCCO2)c1nc2ccc(Cl)cc2s1,-3.9,-4.3,0.3,5.9,-1.5
COc1ccc(CCNC(=O)C2CCC(C(C)(C)C)CC2)cc1OC (stereo not drawn),-14.9,-63.0*,-0.4,5.4,8.0
O=C(NC1CCCC1)C1CCCN1S(=O)(=O)c1cccc2cccnc12 (stereo not drawn),-5.0,-34.0*,0.0,1.1,-3.8
COc1ccc(OC)c(NC(=O)c2c(N3CCCC3=O)c3cc(OC)ccc3n2C)c1,0.4,-1.8,-0.2,-0.7,3.4
CCCCNC(=O)Cn1c(=O)cc(C)c2c(C)nn(-c3cccc(Cl)c3C)c21,-5.4,-3.8,0.0,-1.3,-5.5
O=C(Nc1ccc(Oc2ccc(C(F)(F)F)cn2)c(Cl)c1)C1CC1,-3.8,-32.1*,0.7,8.4,-3.6
C=CCn1cc(/C=C/c2cc[n+](C)cc2)c2ccccc21,-4.7,0.8,6.0,38.3*,0.3
O=C(CC(NS(=O)(=O)c1ccc(Cl)cc1)c1ccco1)NCc1ccco1 (stereo not drawn),-4.0,-37.7*,-1.0,9.1,-4.7
Cc1cc(NS(=O)(=O)c2ccc(NC(=O)/C=C/c3ccc(C)o3)cc2)nc(C)n1,-0.9,-5.1,-0.4,0.4,5.9
CN(C)c1ccc(/C=C(\Cl)c2nc3ccccc3s2)cc1,-0.9,-35.8*,-0.7,99.3*,0.5
CC(=O)Nc1ccccc1-c1nc2ccccc2n(C(C)C(=O)c2ccc(C)c(C)c2)c1=O (stereo not drawn),-0.6,-3.0,-1.0,50.7*,-4.9
O=C(CCNC(=O)c1ccco1)Nc1ccc(Cl)cc1F,-5.6,-5.8,-0.1,-0.3,-3.0
Cc1ccc(C)c(N2CCN(CCCNC(=O)CCC(=O)N3CCOc4ccc(Cl)cc43)CC2)c1,-9.9,-2.2,2.0,17.4,-0.3
CCOc1ccc(NC(=O)C2CCN(C(=O)NC3CCCCC3)CC2)cc1,3.5,-35.5*,-0.2,-0.6,6.3
Cc1ccc(S(=O)(=O)CNC(=S)c2ccc3ccccc3c2)cc1,-5.5,-11.4,0.6,0.7,-2.4
C/C(=N\NC(=O)c1ccc(-n2cnnn2)cc1)c1ccc(C)cc1,3.9,4.4,4.4,2.4,-2.8
COc1ccccc1CNC(=O)C1CCN(Cc2nc(-c3ccc(OC)c(OC)c3)oc2C)CC1,-4.1,-4.5,-0.2,1.0,19.6
CCc1ccccc1NS(=O)(=O)c1ccc2[nH]cc(C(=O)N3CCCCC3)c(=O)c2c1,-0.8,2.5,-0.9,-1.6,14.8
N=c1c(C(=O)NCC2CCCO2)cc2c(=O)n3ccccc3nc2n1Cc1ccccc1Cl (stereo not drawn),-2.3,-39.2*,1.8,4.8,5.6
SMILES,D1 potentiator,D1 antagonist,TRHR agonist,D1 agonist,TRHR PAM
Cc1cccc(NC(=O)CSC2=NN3CCCC(=O)N=C3S2)c1C,-7.5,-32.8*,1.1,1.3,-3.0
CCCCNC(=O)Cn1cnc2sc(C)c(S(=O)(=O)N3CCN(c4ncccn4)CC3)c2c1=O,-7.6,-1.5,0.0,2.1,-5.0
Cc1ccc(-n2nc3c(=O)n(CC(=O)NCc4ccco4)nc(C)c3c2C)cc1,-1.7,-34.3*,-1.1,1.6,-0.5
CCN(CC)CC1C(=O)N(c2ccc(OC)cc2)C1c1ccccc1 (stereo not drawn),-5.0,-38.6*,2.9,8.4,-4.9
CCCOc1ccc(CNC(=O)C2CCN(C(=O)N3CCOc4ccccc43)CC2)cc1,-4.0,-32.0*,0.0,2.5,-0.1
N#C/C(=C/c1ccncc1)c1nc2ccccc2s1,-2.1,1.0,15.7,100.9*,15.9
Cc1c(C)n(Cc2ccccc2)c2ccc(C(=O)N3CCN(c4ccc(F)cc4)CC3)cc12,1.7,-73.9*,0.3,1.4,-0.2

# Screening results deposited in PubChem BioAssay by National Center for Advancing Translational Sciences (NCATS).
